High-throughput results: PubChem BioAssay, National Center for Advancing Translational Sciences (NCATS)
Shiga toxin inh – blocks Shiga toxin action in Vero cells. Vero cells, Shiga toxin protein synthesis inhibition reporter. inhibition, % at 38.7 µM. AID 2315. actives 9.2% (n = 290,000); in the data active = inhibition mostly above about 28%, no sharp cut-off; inactive = mostly below about 43%; note: 0% is about no effect
CHX counter – counter-screen for Shiga toxin inhibitors: cycloheximide protein synthesis inhibition | max response, % | actives 12% (n = 300,000) | cell reporter, cycloheximide protein synthesis inhibition counterscreen; in the data active = max response mostly above about 13%, no sharp cut-off; inactive = mostly below about 14%; note: read at 38.3 µM for the half of the compounds with a filed dose; 0% is about no effect
FMDV antiviral – blocks foot and mouth disease virus; FMDV antiviral cell-based qHTS; Potency, µM (doses to about 57.9 µM), for inactives: at the highest dose activity change, negative = inhibition, most hits filed as inhibitors; actives 1.2% (n = 410,000); AID 1159524; calls by dose curve; tested in HEK293T cells; note: read-out not given here; potency is the fitted concentration of half-maximal effect; % is set by controls: 0 for no effect and ±100 for the full control effect; nearly all actives have a fitted effect of over 45% in size
LASV entry inh – inhibitors of Lassa virus binding or cell entry | Potency, µM (top dose mostly 37.9 µM), for inactives: at the highest dose activity change, negative = inhibition, hits mostly inhibitors | Lassa virus pseudotype entry inhibition, cell reporter | actives 1.2% (n = 300,000); calls by dose curve; tested in HEK293 cells; note: potency is the fitted concentration of half-maximal effect; % is set by controls: 0 for no effect and ±100 for the full control effect; nearly all actives have a fitted effect of over 50% in size
HCV inh – inhibitors of hepatitis C virus infection; AID 651820; Huh7.5.1 HCVcc-Cre infection, luciferase reporter, 44 h; Potency, µM (titrated, usually from 41.8 µM), without a hit: at the highest dose activity change, negative = inhibition, usual class: inhibitors; actives 3.4% (n = 340,000); active = well fitted inhibition curve with a large enough effect; inconclusive = small, poorly fitted or top-dose-only effect, or another doubt; inactive = no such curve, though single readings can be large or run the other way; note: potency is the fitted concentration of half-maximal effect; % is set by controls: 0 for no effect and ±100 for the full control effect
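Luciferase read-out (15 sec integration) after a 15 min room-temperature substrate step quantifies HCVcc-Cre infection. Cells, 1,000 per well, had compound added 4 h post-plating, then virus at ~0.5 moi, and were cultured 44 h.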
MARV entry inh – inhibitors of Marburg virus binding or cell entry; actives 1.8% (n = 300,000); Marburg virus pseudotyped entry inhibition, cell reporter; AID 540276; Potency, µM (titrated, usually from 37.8 µM), for the others: at the top dose activity change, negative = inhibition, most hits filed as inhibitors; calls by dose curve; tested in HEK293 cells; note: potency is the fitted concentration of half-maximal effect; % is set by controls: 0 for no effect and ±100 for the full control effect
* = called active by the depositor; ? = inconclusive; . = no result given; ! = a repeat was not active; [ ] = dose if it differs, or a comment. An excerpt weighted towards active compounds, which were near 13% of everything screened.

SMILES	Shiga toxin inh	CHX counter	FMDV antiviral	LASV entry inh	HCV inh	MARV entry inh
O=C(C(Cc1ccccc1)N1C(=O)c2ccccc2C1=O)N1c2ccccc2CCc2ccccc21 (centres undefined)	24.8	6.3	0.0%	?	10µM*	?
CCCC(=O)Nc1nnc(/C=C/c2ccccc2)s1	40.4*	25.9*	39.5%	.	-11.7%	.
COc1ccc2c(c1)CCc1c(C(=O)NCC(C)C)noc1-2	178.4*	39.3*	-4.5%	.	-9.1%	.
O=[N+]([O-])c1ccc2c(c1)C(=NO)c1cc(Cl)c(Cl)cc1-2	.	.	0.0%	-5.1%[46.1 µM]	11.2µM*	?
Cn1cc([N+](=O)[O-])c(C(=O)Nc2nccs2)n1	40.2	30.4*	-10.9%	.	?	.
COCC(=O)Nc1nc(-c2ccccc2)ns1	41.0	34.7*	19.1%	-4.5%	4.0%	18.9%
O=C1C2CC=CCC2C(=O)N1c1ccc(OCC(O)Cn2nnc3ccccc32)cc1 (centres undefined)	-9.3	-2.2	?	4.5%	-28.5%	8.0%
COC(=O)Cc1ccc(NC(=O)c2cccs2)cc1	81.9*	49.3*	51.9%	5.0%	-7.8%	0.4%[46.1 µM]
CC(=O)c1cccc(CN2CCC(n3nccc3NC(=O)CCOc3ccccc3)CC2)c1	20.4	-2.0	-14.6%	-10.7%	-19.3%	-4.1%
CC(=O)Nc1c(Br)cc2c(c1Br)Cc1cc(Br)ccc1-2	.	.	2.6%	-19.8%	?	?
C=CCSCC=C	.	.	4.0%	.	.	.
O=C(Nc1c(C(=O)Nc2ccc(F)cc2)oc2ccccc12)c1cc2ccccc2o1	.	.	35.1%	22.4%[46.1 µM]	.	-3.3%[46.1 µM]
COc1ccccc1CCNC(=O)c1csc2c1CCCC2	37.8*	13.1	40.8%	?	?	?
CC(=O)Nc1ccc(NC(=O)C2CCN(c3ccc(C(F)(F)F)cn3)CC2)cc1	-23.1	5.8	-27.2%	9.6%[46.1 µM]	12.6µM*	-9.0%[46.1 µM]
Clc1ccc(Cc2nnc(-c3ccccc3Br)o2)cc1	38.8*	21.8*	36.8%	9.1%	-5.3%[8.37 µM]	0.3%
Cc1cccc(C(=O)N2CCN(Cc3nc4sc5c(c4c(=O)[nH]3)CCCC5)CC2)c1	-4.0	-1.8	-15.4%	-26.5%[46.1 µM]	-14.0%	-1.7%[46.1 µM]
Cc1ccccc1Cn1cc(CCC(=O)NCc2cccc(Br)c2)c2ccccc21	.	.	-0.9%	-0.1%[46.1 µM]	.	.
CCOC(=O)c1cnc(SCC(=O)c2ccc(Cl)cc2)nc1N	-4.1	9.5	11.8%	-1.8%	4.0%	9.6%[46.1 µM]
Oc1ccc(NCc2ccc(OCc3ccccc3)cc2)cc1	153.2*	49.9*	23.5%	?	-23.4%	?
CCOC(=O)N1N=C(c2ccccc2)CC1(O)C(C)(F)F (centres undefined)	-7.0	-2.1	-14.5%	-26.0%[46.1 µM]	2.4%	-2.8%[46.1 µM]
CCOC(=O)c1c(C)nc2sc(C(=O)Nc3ccccc3)c(N)c2c1-c1ccc(OC)cc1	18.5	-4.2	0.0%	8.91µM*	6.31µM*	?
O=C(Nc1ccc(F)cc1)c1cc2cc(Cl)ccc2[nH]1	32.5*	16.5*	34.5%	.	-28.9%	.
CC(=O)c1cccc(NC(=O)COC(=O)c2ccccc2C)c1	109.7*	61.7*	46.3%	?	-11.0%	?
CCC1NC(=O)c2cc3ccccc3cc2-n2c1nc1cc(F)ccc1c2=O (centres undefined)	.	.	-21.3%	.	.	.
O=C(Nc1cccc(S(=O)(=O)C(F)F)c1)c1ccc(Cl)c(S(=O)(=O)N2CCOCC2)c1	-9.3	10.2	39.8µM*	?	12.6µM*	10µM*!
SMILES	Shiga toxin inh	CHX counter	FMDV antiviral	LASV entry inh	HCV inh	MARV entry inh
O=C1c2cccnc2C(Nc2ccc(Cl)cc2)N1Cc1cccs1 (centres undefined)	10.1	1.7	-15.2%	-17.5%	3.0%	?
CCOCCc1nnc(NC(=O)c2cccc(F)c2)s1	40.9*	20.1*	18.4%	18.9%	-1.9%	?
Cc1cc(C(=O)N(C)CC2CCCN(CCc3ccc(F)cc3)C2)c(C)o1 (centres undefined)	-11.3	-0.4	-24.4%	.	-14.2%	.
CC1CCN(S(=O)(=O)c2ccc3c(c2)oc(=O)n3CC(=O)NC(C)c2ccccc2)CC1 (centres undefined)	.	.	0.0%	?	.	?
Cc1ccc(C(=O)O/N=C(\N)c2ccc(C(F)(F)F)cn2)cc1	52.2	17.0	31.3%	-10.2%[46.1 µM]	20.8%	11.8%[46.1 µM]
CCN(C(=O)c1cc2ccccc2oc1=O)c1cccc(C)c1	77.7*	53.0*	39.5%	?	0.0%	26.9%
O=C(N/N=C/c1cc2c(cc1Cl)OCO2)c1ccc2c(c1)OCCO2	70.2*	41.9*	0.0%	-24.4%[46.1 µM]	-20.1%	0.2%[46.1 µM]
CCC1(c2ccc(F)cc2)NC(=O)N(CC(=O)Nc2ccc(-c3nc4ccc(C)cc4s3)cc2)C1=O (centres undefined)	106.8*	39.5*	-12.4%	?	?	?
Cn1c(C(=O)N/N=C/c2ccccc2)cc2ccccc21	43.6	20.8*	8.8%	.	2.1%	.
CC(=O)[C@]1(O)CCC2C3CCC4=CC(=O)CC[C@@]4(C)C3CC[C@]21C (some centres undefined)	.	.	-12.5%	.	.	.
Cc1ccsc1C(=O)OCC(=O)Nc1ccc(Cl)cn1	.	.	66.9%	.	-8.1%	.
COc1ccc(-n2ccn(CC(=O)Nc3ccccc3C(F)(F)F)c(=O)c2=O)cc1OC	.	.	-1.4%	-10.2%[46.1 µM]	.	.
CCOc1ccc(C(NC(=O)c2ccco2)c2ccc(OC)c(OC)c2)cc1 (centres undefined)	-8.5	-1.3	.	?	3.5%	-15.3%
Cc1cc(C(=O)COC(=O)c2ccc([N+](=O)[O-])o2)c(C)n1CC1CCCO1 (centres undefined)	123.0*	49.4*	8.2%	14.0%	4.4%	-15.7%
N#Cc1ccc(-c2nc3cc(Cl)ccc3c(=O)n2O)cc1	-1.3	-2.8	?	.	?	.
CCOC(=O)C1CCN(c2c(NCCCN(CC)Cc3ccccc3)c(=O)c2=O)CC1	-1.5	-0.8	9.5%	17.1%	15.5%	0.2%
CCOc1ccc(Br)cc1S(=O)(=O)Nc1cccc(S(=O)(=O)N(C)c2ccccc2)c1	-13.8	-1.4	-18.8%	-27.7%	-23.2%	7.94µM*
CSc1ccccc1C(=O)Nc1nc2ccccc2c(=O)[nH]1	80.4*	32.4*	28.1%	?	?	?
Cc1nnc(SCC(=O)Nc2ccc3c(c2)OCCO3)n1N	18.3	10.5	18.0%	2.1%	-10.4%	1.4%
COc1cc(C(Nc2ccccn2)c2c(NC(=O)c3ccco3)sc(C)c2C)cc(OC)c1OC (centres undefined)	76.3*	29.1*	-7.9%	-33.8%	1.8%	-22.8%
N#Cc1cc2c(nc1SCC(=O)Nc1ccc(Cl)c(C(F)(F)F)c1)C1CCN2CC1	.	.	0.0%	-0.3%[46.1 µM]	.	?
Cc1ccc2c(c1)N(CC(=O)NCCCc1ccccc1)C(=O)c1cccnc1O2	8.4	-2.6	?	.	-21.5%	.
COC(=O)c1ccc(C2C(Oc3ccc(OC)cc3)C(=O)N2CCc2ccc(OC)c(OC)c2)cc1 (centres undefined)	13.2	0.3	7.4%	?	-11.2%	-4.6%
